Article PMC11062922 (Nature Chemical Biology, 2023)
Read-outs that look alike come from different tables or passages of the source.

Legend:
Settings in all cases: read-out: apparent Kd, n = 1
[1] = test system: TBK1
[2] = test system: TGFBR1
[3] = test system: TNK1
[4] = compound concentrations:100 nM and 1000 nM (sheet 'Lestaurtinib' of Supplementary Table 1),run:Lestaurtinib_02407_R3,Plate:MR005
[5] = compound concentrations:100 nM and 1000 nM (sheet 'Lestaurtinib' of Supplementary Table 1),run:Lestaurtinib_02422_R1,Plate:MR006
[6] = compound concentrations:100 nM and 1000 nM (sheet 'Lestaurtinib' of Supplementary Table 1),run:Lestaurtinib_02438_R2,Plate:MR008
[7] = compound concentrations:100 nM and 1000 nM (sheet 'Lestaurtinib' of Supplementary Table 1),run:Lestaurtinib_02443_R3,Plate:MR009
[8] = compound concentrations:100 nM and 1000 nM (sheet 'Lestaurtinib' of Supplementary Table 1),run:Lestaurtinib_02473_R3,Plate:MR010
[9] = compound concentrations:100 nM and 1000 nM (sheet 'Lestaurtinib' of Supplementary Table 1),run:Lestaurtinib_02487_R2,Plate:MR012
[10] = compound concentrations:100 nM and 1000 nM (sheet 'Lestaurtinib' of Supplementary Table 1),run:Lestaurtinib_02496_R2,Plate:MR013
[11] = compound concentrations:100 nM and 1000 nM (sheet 'Lestaurtinib' of Supplementary Table 1),run:Lestaurtinib_02566_R1,Plate:MR014
[12] = compound concentrations:100 nM and 1000 nM (sheet 'Lestaurtinib' of Supplementary Table 1),run:Lestaurtinib_02566_R2,Plate:MR014
[13] = compound concentrations:100 nM and 1000 nM (sheet 'Lestaurtinib' of Supplementary Table 1),run:Lestaurtinib_02584_R3,Plate:MR017
[14] = compound concentrations:100 nM and 1000 nM (sheet 'Lestaurtinib' of Supplementary Table 1),run:Lestaurtinib_02606_R1,Plate:MR019
[15] = compound concentrations:100 nM and 1000 nM (sheet 'Lestaurtinib' of Supplementary Table 1),run:Lestaurtinib_02741_R3,Plate:MR023
[16] = compound concentrations:100 nM and 1000 nM (sheet 'Lestaurtinib' of Supplementary Table 1),run:Lestaurtinib_02752_R2,Plate:MR025
[17] = compound concentrations:100 nM and 1000 nM (sheet 'Lestaurtinib' of Supplementary Table 1),run:Lestaurtinib_02765_R2,Plate:MR026
[18] = compound concentrations:100 nM and 1000 nM (sheet 'Lestaurtinib' of Supplementary Table 1),run:Lestaurtinib_02766_R1,Plate:MR027
[19] = compound concentrations:100 nM and 1000 nM (sheet 'Lestaurtinib' of Supplementary Table 1),run:Lestaurtinib_02766_R3,Plate:MR027
[20] = compound concentrations:100 nM and 1000 nM (sheet 'Lestaurtinib' of Supplementary Table 1),run:Lestaurtinib_02802_R1,Plate:MR029
[21] = compound concentrations:100 nM and 1000 nM (sheet 'Lestaurtinib' of Supplementary Table 1),run:Lestaurtinib_02339_R2,Plate:MR001
[22] = compound concentrations:100 nM and 1000 nM (sheet 'Lestaurtinib' of Supplementary Table 1),run:Lestaurtinib_02339_R3,Plate:MR001
[23] = compound concentrations:100 nM and 1000 nM (sheet 'Lestaurtinib' of Supplementary Table 1),run:Lestaurtinib_02364_R3,Plate:MR002
[24] = compound concentrations:100 nM and 1000 nM (sheet 'Lestaurtinib' of Supplementary Table 1),run:Lestaurtinib_02367_R2,Plate:MR003

Lestaurtinib
potency estimated from few doses [1, 4]: 1330 nM
potency estimated from few doses [1, 5]: 703 nM
potency estimated from few doses [1, 6]: 1320 nM
potency estimated from few doses ([1]; compound concentrations:100 nM and 1000 nM (sheet 'Lestaurtinib' of Supplementary Table 1),run:Lestaurtinib_02443_R1,Plate:MR009): 1620 nM
potency estimated from few doses [1, 7]: 884 nM
potency estimated from few doses ([1]; compound concentrations:100 nM and 1000 nM (sheet 'Lestaurtinib' of Supplementary Table 1),run:Lestaurtinib_02473_R2,Plate:MR010): 1370 nM
potency estimated from few doses [1, 8]: 851 nM
potency estimated from few doses ([1]; compound concentrations:100 nM and 1000 nM (sheet 'Lestaurtinib' of Supplementary Table 1),run:Lestaurtinib_02482_R1,Plate:MR011): 1350 nM
potency estimated from few doses ([1]; compound concentrations:100 nM and 1000 nM (sheet 'Lestaurtinib' of Supplementary Table 1),run:Lestaurtinib_02482_R2,Plate:MR011): 1320 nM
potency estimated from few doses ([1]; compound concentrations:100 nM and 1000 nM (sheet 'Lestaurtinib' of Supplementary Table 1),run:Lestaurtinib_02487_R1,Plate:MR012): 950 nM
potency estimated from few doses [1, 9]: 1510 nM
potency estimated from few doses [1, 10]: 1240 nM
potency estimated from few doses ([1]; compound concentrations:100 nM and 1000 nM (sheet 'Lestaurtinib' of Supplementary Table 1),run:Lestaurtinib_02496_R3,Plate:MR013): 1350 nM
potency estimated from few doses [1, 11]: 854 nM
potency estimated from few doses [1, 12]: 1410 nM
potency estimated from few doses ([1]; compound concentrations:100 nM and 1000 nM (sheet 'Lestaurtinib' of Supplementary Table 1),run:Lestaurtinib_02577_R1,Plate:MR016): 807 nM
potency estimated from few doses [1, 13]: 1410 nM
potency estimated from few doses ([1]; compound concentrations:100 nM and 1000 nM (sheet 'Lestaurtinib' of Supplementary Table 1),run:Lestaurtinib_02601_R1,Plate:MR018): 1210 nM
potency estimated from few doses ([1]; compound concentrations:100 nM and 1000 nM (sheet 'Lestaurtinib' of Supplementary Table 1),run:Lestaurtinib_02601_R2,Plate:MR018): 1760 nM
potency estimated from few doses ([1]; compound concentrations:100 nM and 1000 nM (sheet 'Lestaurtinib' of Supplementary Table 1),run:Lestaurtinib_02601_R3,Plate:MR018): 1700 nM
potency estimated from few doses [1, 14]: 1530 nM
potency estimated from few doses ([1]; compound concentrations:100 nM and 1000 nM (sheet 'Lestaurtinib' of Supplementary Table 1),run:Lestaurtinib_02624_R1,Plate:MR020): 1910 nM
potency estimated from few doses ([1]; compound concentrations:100 nM and 1000 nM (sheet 'Lestaurtinib' of Supplementary Table 1),run:Lestaurtinib_02624_R2,Plate:MR020): 1400 nM
potency estimated from few doses ([1]; compound concentrations:100 nM and 1000 nM (sheet 'Lestaurtinib' of Supplementary Table 1),run:Lestaurtinib_02624_R3,Plate:MR020): 1460 nM
potency estimated from few doses [1, 15]: 1510 nM
potency estimated from few doses ([1]; compound concentrations:100 nM and 1000 nM (sheet 'Lestaurtinib' of Supplementary Table 1),run:Lestaurtinib_02748_R2,Plate:MR024): 1310 nM
potency estimated from few doses [1, 16]: 837 nM
potency estimated from few doses ([1]; compound concentrations:100 nM and 1000 nM (sheet 'Lestaurtinib' of Supplementary Table 1),run:Lestaurtinib_02752_R3,Plate:MR025): 961 nM
potency estimated from few doses [1, 17]: 1300 nM
potency estimated from few doses [1, 18]: 972 nM
potency estimated from few doses [1, 19]: 1300 nM
potency estimated from few doses ([1]; compound concentrations:100 nM and 1000 nM (sheet 'Lestaurtinib' of Supplementary Table 1),run:Lestaurtinib_02768_R2,Plate:MR028): 1930 nM
potency estimated from few doses ([1]; compound concentrations:100 nM and 1000 nM (sheet 'Lestaurtinib' of Supplementary Table 1),run:Lestaurtinib_02768_R3,Plate:MR028): 1330 nM
potency estimated from few doses ([1]; compound concentrations:100 nM and 1000 nM (sheet 'Lestaurtinib' of Supplementary Table 1),run:Lestaurtinib_02795_R1,Plate:MR022): 1800 nM
potency estimated from few doses ([1]; compound concentrations:100 nM and 1000 nM (sheet 'Lestaurtinib' of Supplementary Table 1),run:Lestaurtinib_02795_R2,Plate:MR022): 1370 nM
potency estimated from few doses ([1]; compound concentrations:100 nM and 1000 nM (sheet 'Lestaurtinib' of Supplementary Table 1),run:Lestaurtinib_02795_R3,Plate:MR022): 1700 nM
potency estimated from few doses [1, 20]: 976 nM
potency estimated from few doses ([1]; compound concentrations:100 nM and 1000 nM (sheet 'Lestaurtinib' of Supplementary Table 1),run:Lestaurtinib_02802_R2,Plate:MR029): 1300 nM
potency estimated from few doses ([1]; compound concentrations:100 nM and 1000 nM (sheet 'Lestaurtinib' of Supplementary Table 1),run:Lestaurtinib_03172_R2,Plate:MR031): 1750 nM
potency estimated from few doses ([1]; compound concentrations:100 nM and 1000 nM (sheet 'Lestaurtinib' of Supplementary Table 1),run:Lestaurtinib_03260_R1,Plate:MR033): 1460 nM
potency estimated from few doses ([1]; compound concentrations:100 nM and 1000 nM (sheet 'Lestaurtinib' of Supplementary Table 1),run:Lestaurtinib_03260_R2,Plate:MR033): 1580 nM
potency estimated from few doses ([1]; compound concentrations:100 nM and 1000 nM (sheet 'Lestaurtinib' of Supplementary Table 1),run:Lestaurtinib_03260_R3,Plate:MR033): 1240 nM
potency estimated from few doses [2, 21]: 1530 nM
potency estimated from few doses [2, 22]: 1420 nM
potency estimated from few doses [2, 23]: 1630 nM
potency estimated from few doses [2, 24]: 1900 nM
potency estimated from few doses ([2]; compound concentrations:100 nM and 1000 nM (sheet 'Lestaurtinib' of Supplementary Table 1),run:Lestaurtinib_02367_R3,Plate:MR003): 2070 nM
potency estimated from few doses ([2]; compound concentrations:100 nM and 1000 nM (sheet 'Lestaurtinib' of Supplementary Table 1),run:Lestaurtinib_02381_R1,Plate:MR004): 2080 nM
potency estimated from few doses ([2]; compound concentrations:100 nM and 1000 nM (sheet 'Lestaurtinib' of Supplementary Table 1),run:Lestaurtinib_02407_R1,Plate:MR005): 2020 nM
potency estimated from few doses [2, 5]: 964 nM
potency estimated from few doses ([2]; compound concentrations:100 nM and 1000 nM (sheet 'Lestaurtinib' of Supplementary Table 1),run:Lestaurtinib_02437_R2,Plate:MR007): 1790 nM
potency estimated from few doses ([2]; compound concentrations:100 nM and 1000 nM (sheet 'Lestaurtinib' of Supplementary Table 1),run:Lestaurtinib_02437_R3,Plate:MR007): 176 nM
potency estimated from few doses [2, 6]: 1420 nM
potency estimated from few doses ([2]; compound concentrations:100 nM and 1000 nM (sheet 'Lestaurtinib' of Supplementary Table 1),run:Lestaurtinib_02438_R3,Plate:MR008): 1580 nM
potency estimated from few doses [2, 7]: 1320 nM
potency estimated from few doses [2, 8]: 1750 nM
potency estimated from few doses ([2]; compound concentrations:100 nM and 1000 nM (sheet 'Lestaurtinib' of Supplementary Table 1),run:Lestaurtinib_02482_R3,Plate:MR011): 1760 nM
potency estimated from few doses [2, 9]: 1400 nM
potency estimated from few doses ([2]; compound concentrations:100 nM and 1000 nM (sheet 'Lestaurtinib' of Supplementary Table 1),run:Lestaurtinib_02496_R1,Plate:MR013): 1530 nM
potency estimated from few doses [2, 10]: 1830 nM
potency estimated from few doses [2, 11]: 827 nM
potency estimated from few doses [2, 12]: 1310 nM
potency estimated from few doses ([2]; compound concentrations:100 nM and 1000 nM (sheet 'Lestaurtinib' of Supplementary Table 1),run:Lestaurtinib_02566_R3,Plate:MR014): 1340 nM
potency estimated from few doses ([2]; compound concentrations:100 nM and 1000 nM (sheet 'Lestaurtinib' of Supplementary Table 1),run:Lestaurtinib_02577_R3,Plate:MR016): 1820 nM
potency estimated from few doses [2, 13]: 1580 nM
potency estimated from few doses [2, 14]: 2210 nM
potency estimated from few doses ([2]; compound concentrations:100 nM and 1000 nM (sheet 'Lestaurtinib' of Supplementary Table 1),run:Lestaurtinib_02606_R2,Plate:MR019): 2080 nM
potency estimated from few doses [2, 15]: 1350 nM
potency estimated from few doses ([2]; compound concentrations:100 nM and 1000 nM (sheet 'Lestaurtinib' of Supplementary Table 1),run:Lestaurtinib_02748_R1,Plate:MR024): 1420 nM
potency estimated from few doses ([2]; compound concentrations:100 nM and 1000 nM (sheet 'Lestaurtinib' of Supplementary Table 1),run:Lestaurtinib_02748_R3,Plate:MR024): 1750 nM
potency estimated from few doses [2, 16]: 1600 nM
potency estimated from few doses [2, 17]: 2020 nM
potency estimated from few doses [2, 18]: 1360 nM
potency estimated from few doses [2, 19]: 1570 nM
potency estimated from few doses [2, 20]: 1540 nM
potency estimated from few doses ([2]; compound concentrations:100 nM and 1000 nM (sheet 'Lestaurtinib' of Supplementary Table 1),run:Lestaurtinib_02896_R3,Plate:MR030): 950 nM
potency estimated from few doses ([2]; compound concentrations:100 nM and 1000 nM (sheet 'Lestaurtinib' of Supplementary Table 1),run:Lestaurtinib_03172_R1,Plate:MR031): 1540 nM
potency estimated from few doses ([2]; compound concentrations:100 nM and 1000 nM (sheet 'Lestaurtinib' of Supplementary Table 1),run:Lestaurtinib_03172_R3,Plate:MR031): 1580 nM
potency estimated from few doses ([2]; compound concentrations:100 nM and 1000 nM (sheet 'Lestaurtinib' of Supplementary Table 1),run:Lestaurtinib_03252_R1,Plate:MR032): 1330 nM
potency estimated from few doses ([2]; compound concentrations:100 nM and 1000 nM (sheet 'Lestaurtinib' of Supplementary Table 1),run:Lestaurtinib_03252_R2,Plate:MR032): 1590 nM
potency estimated from few doses ([3]; compound concentrations:100 nM and 1000 nM (sheet 'Lestaurtinib' of Supplementary Table 1),run:Lestaurtinib_02339_R1,Plate:MR001): 220 nM
potency estimated from few doses [3, 21]: 93.5 nM
potency estimated from few doses [3, 22]: 256 nM
potency estimated from few doses ([3]; compound concentrations:100 nM and 1000 nM (sheet 'Lestaurtinib' of Supplementary Table 1),run:Lestaurtinib_02364_R2,Plate:MR002): 213 nM
potency estimated from few doses [3, 23]: 190 nM
potency estimated from few doses ([3]; compound concentrations:100 nM and 1000 nM (sheet 'Lestaurtinib' of Supplementary Table 1),run:Lestaurtinib_02367_R1,Plate:MR003): 191 nM
potency estimated from few doses [3, 24]: 208 nM
potency estimated from few doses [3, 4]: 213 nM
potency estimated from few doses ([3]; compound concentrations:100 nM and 1000 nM (sheet 'Lestaurtinib' of Supplementary Table 1),run:Lestaurtinib_02422_R3,Plate:MR006): 75 nM
